Laboratory results: PubChem BioAssay (NCI)
Compounds without any hit were thinned out: in the full panel of roughly 83,000, 20% have a hit.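 Interpretation: 100, growth as untreated; towards 0, rising growth inhibition; 0, no net growth; 0 to -100, cell death. Compounds scoring below 10 were considered active.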 Calls of active or inactive are those of the source.

Legend:
Assay in all cases: NCI-60 one-dose screen, 48 h (100 = growth as untreated, 0 = no growth, -100 = all killed)
Settings in all cases: 10 µM unless noted
SR leukemia = test system: SR leukemia
RPMI-8226 leukemia = test system: RPMI-8226 leukemia
OVCAR-8 ovarian = test system: OVCAR-8 ovarian
OVCAR-5 ovarian = test system: OVCAR-5 ovarian
OVCAR-4 ovarian = test system: OVCAR-4 ovarian
SK-OV-3 ovarian = test system: SK-OV-3 ovarian
IGROV1 ovarian = test system: IGROV1 ovarian
OVCAR-3 ovarian = test system: OVCAR-3 ovarian
HS 578T breast = test system: HS 578T breast
NCI/ADR-RES ovarian = test system: NCI/ADR-RES ovarian
T-47D breast = test system: T-47D breast
BT-549 breast = test system: BT-549 breast
MDA-MB-435 melanoma = test system: MDA-MB-435 melanoma
SW-620 colon = test system: SW-620 colon
MCF7 breast = test system: MCF7 breast
HCT-116 colon = test system: HCT-116 colon
HCC-2998 colon = test system: HCC-2998 colon
KM12 colon = test system: KM12 colon

Measured: growth

N#Cc1cc(-c2nc3ccccc3s2)c(=O)n(NS(=O)(=O)c2ccccc2)c1N
inactive: SR leukemia 108% | RPMI-8226 leukemia 103% | OVCAR-8 ovarian 106% | OVCAR-5 ovarian 102% | OVCAR-4 ovarian 107% | SK-OV-3 ovarian 90.3% | IGROV1 ovarian 98.7% | OVCAR-3 ovarian 114% | HS 578T breast 101% | NCI/ADR-RES ovarian 105% | T-47D breast 94.5% | BT-549 breast 98.2% | MDA-MB-435 melanoma 102% | SW-620 colon 100% | MCF7 breast 105% | HCT-116 colon 109% | HCC-2998 colon 116% | KM12 colon 103%

CCOC(=O)C1=C(C)NC(SCc2cc(=O)oc3ccc(F)cc23)=N[C@@H]1c1cccc2ccccc12
inactive: SR leukemia 83.5% | RPMI-8226 leukemia 90.5% | OVCAR-8 ovarian 89.5% | OVCAR-5 ovarian 119% | OVCAR-4 ovarian 102% | SK-OV-3 ovarian 92.5% | IGROV1 ovarian 99.4% | OVCAR-3 ovarian 92.4% | HS 578T breast 106% | NCI/ADR-RES ovarian 98.7% | T-47D breast 82.4% | BT-549 breast 102% | MDA-MB-435 melanoma 99.1% | SW-620 colon 101% | MCF7 breast 84.3% | HCT-116 colon 76.9% | HCC-2998 colon 105% | KM12 colon 97.7%

COc1ccc(C(=O)/C=C/c2cc3ccccc3n3nnnc23)cc1
inactive: SR leukemia 92.3% | RPMI-8226 leukemia 98.7% | OVCAR-8 ovarian 109% | OVCAR-5 ovarian 108% | OVCAR-4 ovarian 106% | SK-OV-3 ovarian 102% | IGROV1 ovarian 109% | OVCAR-3 ovarian 113% | HS 578T breast 106% | NCI/ADR-RES ovarian 113% | T-47D breast 92.1% | BT-549 breast 99.2% | MDA-MB-435 melanoma 103% | SW-620 colon 113% | MCF7 breast 94.7% | HCT-116 colon 106% | HCC-2998 colon 111% | KM12 colon 109%

COc1cc(/C=C\C(=O)O)ccc1OCc1ccccc1
inactive: SR leukemia 97.7% | RPMI-8226 leukemia 90.2% | OVCAR-8 ovarian 93.7% | OVCAR-5 ovarian 110% | OVCAR-4 ovarian 108% | SK-OV-3 ovarian 102% | IGROV1 ovarian 103% | OVCAR-3 ovarian 104% | HS 578T breast 101% | NCI/ADR-RES ovarian 101% | T-47D breast 82.1% | BT-549 breast 112% | MDA-MB-435 melanoma 119% | SW-620 colon 105% | MCF7 breast 96% | HCT-116 colon 95.2% | HCC-2998 colon 104% | KM12 colon 104%

N/C(=N\C(N)=N\c1nc2ccccc2s1)c1cccc(Cl)c1
inactive: SR leukemia 16.6% | RPMI-8226 leukemia 80.8% | OVCAR-8 ovarian 70.8% | OVCAR-5 ovarian 111% | OVCAR-4 ovarian 71.5% | SK-OV-3 ovarian 98.3% | IGROV1 ovarian 75.9% | OVCAR-3 ovarian 99.2% | HS 578T breast 97% | NCI/ADR-RES ovarian 77.4% | T-47D breast 46.9% | BT-549 breast 81.1% | MDA-MB-435 melanoma 99.3% | SW-620 colon 98.5% | MCF7 breast 69.9% | HCT-116 colon 73.8% | HCC-2998 colon 104% | KM12 colon 40.8%

COc1ccc(NC(=O)c2cc(NCc3cc(O)ccc3O)ccc2O)cc1
inactive: SR leukemia 39.3% | RPMI-8226 leukemia 49.5% | OVCAR-8 ovarian 83.3% | OVCAR-5 ovarian 116% | OVCAR-4 ovarian 91.9% | SK-OV-3 ovarian 86% | IGROV1 ovarian 88.4% | OVCAR-3 ovarian 84.3% | HS 578T breast 90.1% | NCI/ADR-RES ovarian 101% | T-47D breast 68.4% | BT-549 breast 71.8% | MDA-MB-435 melanoma 99.7% | SW-620 colon 100% | MCF7 breast 75.6% | HCT-116 colon 96.9% | HCC-2998 colon 107% | KM12 colon 88.3%

COc1ccc2c(c1)C(=O)CC(c1ccccc1OC)O2 (stereo unspecified)
inactive: SR leukemia 89.3% | RPMI-8226 leukemia 105% | OVCAR-8 ovarian 100% | OVCAR-5 ovarian 108% | OVCAR-4 ovarian 102% | SK-OV-3 ovarian 104% | IGROV1 ovarian 79.3% | OVCAR-3 ovarian 117% | HS 578T breast 101% | NCI/ADR-RES ovarian 86% | T-47D breast 91.1% | BT-549 breast 96.5% | MDA-MB-435 melanoma 100% | SW-620 colon 103% | MCF7 breast 83.8% | HCT-116 colon 103% | HCC-2998 colon 105% | KM12 colon 102%

NNC(=O)c1ccc(-n2nc(-c3ccccc3)c3ccccc32)cc1
active: OVCAR-3 ovarian 8.87%
inactive: SR leukemia 83.5% | RPMI-8226 leukemia 86.4% | OVCAR-8 ovarian 77% | OVCAR-5 ovarian 93.8% | OVCAR-4 ovarian 23.9% | SK-OV-3 ovarian 98.9% | IGROV1 ovarian 73.7% | HS 578T breast 73% | NCI/ADR-RES ovarian 91.5% | T-47D breast 38.1% | BT-549 breast 73.6% | MDA-MB-435 melanoma 93.9% | SW-620 colon 95.5% | MCF7 breast 74% | HCT-116 colon 82.2% | HCC-2998 colon 54.8% | KM12 colon 94.8%

CC(=O)c1cc2c(N)c(C(=O)Nc3cccc4ccncc34)sc2nc1C
inactive: SR leukemia 49.8% | RPMI-8226 leukemia 103% | OVCAR-8 ovarian 108% | OVCAR-5 ovarian 106% | OVCAR-4 ovarian 110% | SK-OV-3 ovarian 93.4% | IGROV1 ovarian 101% | OVCAR-3 ovarian 103% | HS 578T breast 91.3% | NCI/ADR-RES ovarian 108% | T-47D breast 97.1% | BT-549 breast 102% | SW-620 colon 101% | MCF7 breast 83.7% | HCT-116 colon 102% | HCC-2998 colon 107% | KM12 colon 101%
active: MDA-MB-435 melanoma 6.83%

Cc1ccc(/C=C(/C#N)n2nnc3cccc(F)c32)cc1
inactive: OVCAR-4 ovarian 23% | SK-OV-3 ovarian 27.8% | IGROV1 ovarian 17.6% | T-47D breast 21.9% | BT-549 breast 27.1% | MCF7 breast 13.5%
active: SR leukemia 9.82% | RPMI-8226 leukemia -4.51% | OVCAR-8 ovarian 8.47% | OVCAR-5 ovarian 0.132% | OVCAR-3 ovarian -53.2% | HS 578T breast -14.8% | NCI/ADR-RES ovarian -33.1% | MDA-MB-435 melanoma -89.5% | SW-620 colon 1.87% | HCT-116 colon 2.07% | HCC-2998 colon -32.1% | KM12 colon -17.6%

CC(=O)O[C@H]1Cc2c([nH]c3ccccc23)[C@@H](c2ccc(Cl)cc2)N1C(=O)CCNC(C)(C)C
active: SR leukemia 3.79%
inactive: RPMI-8226 leukemia 44.2% | OVCAR-8 ovarian 83.4% | OVCAR-5 ovarian 59.6% | OVCAR-4 ovarian 64.6% | SK-OV-3 ovarian 90.5% | IGROV1 ovarian 24.6% | OVCAR-3 ovarian 70.8% | HS 578T breast 62.3% | NCI/ADR-RES ovarian 91.8% | T-47D breast 74.3% | BT-549 breast 53.7% | MDA-MB-435 melanoma 70% | SW-620 colon 61.1% | MCF7 breast 34.3% | HCT-116 colon 20.8% | HCC-2998 colon 60.3% | KM12 colon 66.6%

NC(=NCc1ccccc1)C(N=Nc1ccccc1)C(=O)NCc1ccccc1 (stereo unspecified)
inactive: SR leukemia 19.1% | RPMI-8226 leukemia 90.9% | OVCAR-8 ovarian 31.1% | OVCAR-5 ovarian 100% | OVCAR-4 ovarian 76.5% | SK-OV-3 ovarian 95.6% | IGROV1 ovarian 81.5% | OVCAR-3 ovarian 88.8% | HS 578T breast 64% | NCI/ADR-RES ovarian 50.2% | T-47D breast 84.6% | BT-549 breast 114% | MDA-MB-435 melanoma 81.4% | SW-620 colon 61.5% | MCF7 breast 69.4% | HCT-116 colon 15.8% | HCC-2998 colon 74.7% | KM12 colon 34.6%

O=C1c2ccc3c4c(ccc(c24)C(=O)N1CCCNCc1ccccc1)C(=O)N(CCCNCc1ccccc1)C3=O
active: SR leukemia -47.2% | RPMI-8226 leukemia -36.7% | OVCAR-8 ovarian -50.7% | OVCAR-5 ovarian -20.6% | OVCAR-4 ovarian -97.2% | SK-OV-3 ovarian -11.4% | IGROV1 ovarian -23.4% | OVCAR-3 ovarian -63.4% | HS 578T breast -32.3% | NCI/ADR-RES ovarian -26.5% | T-47D breast -29.9% | BT-549 breast -85.2% | MDA-MB-435 melanoma -54% | SW-620 colon -81.8% | MCF7 breast -83.8% | HCT-116 colon -44.9% | HCC-2998 colon -90.8% | KM12 colon -81.8%

COc1cc2c(-c3cc4c(cc3CNCCc3ccc5c(c3)OCO5)OCO4)cccc2c(OC)c1O
inactive: SR leukemia 27.8% | RPMI-8226 leukemia 63.8% | OVCAR-8 ovarian 79.9% | OVCAR-5 ovarian 90.9% | OVCAR-4 ovarian 88.4% | SK-OV-3 ovarian 99.6% | IGROV1 ovarian 61.6% | OVCAR-3 ovarian 86.1% | HS 578T breast 86.8% | NCI/ADR-RES ovarian 74.5% | T-47D breast 67.3% | BT-549 breast 91.3% | MDA-MB-435 melanoma 96.9% | SW-620 colon 85.4% | MCF7 breast 76.8% | HCT-116 colon 60.7% | HCC-2998 colon 42.7% | KM12 colon 96.5%

COc1cccc(-c2nc3occn3c2-c2ccnc(NCCNS(=O)(=O)c3ccc(C(F)(F)F)cc3)n2)c1
active: HS 578T breast -23.5%
inactive: SR leukemia 96.6% | RPMI-8226 leukemia 69.2% | OVCAR-8 ovarian 90.8% | OVCAR-5 ovarian 116% | OVCAR-4 ovarian 83.7% | SK-OV-3 ovarian 103% | IGROV1 ovarian 80.6% | OVCAR-3 ovarian 96.7% | NCI/ADR-RES ovarian 99.4% | T-47D breast 41.1% | BT-549 breast 96.5% | MDA-MB-435 melanoma 70.4% | SW-620 colon 113% | MCF7 breast 80.9% | HCT-116 colon 92.9% | HCC-2998 colon 133% | KM12 colon 98.9%

O=C(/C=C(/C=C/c1csc2ccccc12)OB(F)F)/C=C/c1csc2ccccc12
inactive: OVCAR-5 ovarian 60.6% | SK-OV-3 ovarian 100% | IGROV1 ovarian 11.3% | NCI/ADR-RES ovarian 18.3% | T-47D breast 38.4% | MCF7 breast 39.9% | HCC-2998 colon 92% | KM12 colon 37.7%
active: SR leukemia 3.63% | RPMI-8226 leukemia -12% | OVCAR-8 ovarian -9.55% | OVCAR-4 ovarian -0.888% | OVCAR-3 ovarian -14.2% | HS 578T breast 3.47% | BT-549 breast 4.74% | MDA-MB-435 melanoma -18.6% | SW-620 colon 5.19% | HCT-116 colon -57.7%

CCN(Cc1ccccc1)c1ccc(C=O)cc1
inactive: SR leukemia 90.3% | RPMI-8226 leukemia 90.4% | OVCAR-8 ovarian 97.8% | OVCAR-5 ovarian 93.1% | OVCAR-4 ovarian 85.8% | SK-OV-3 ovarian 103% | IGROV1 ovarian 96.1% | OVCAR-3 ovarian 97.9% | HS 578T breast 120% | NCI/ADR-RES ovarian 101% | T-47D breast 78.6% | BT-549 breast 95.1% | MDA-MB-435 melanoma 107% | SW-620 colon 97.9% | MCF7 breast 96% | HCT-116 colon 91.3% | HCC-2998 colon 93.7% | KM12 colon 106%
